Each structure is given as a SMILES string. Where “and” joins values, the source holds several entries; their conditions need not be identical. Equal values may be shown once. Inconclusive results are not listed. Some compounds were tested as several samples or in several runs, with calls that do not always agree. Calls of active or inactive are those of the source. The calls were made as follows: active = hit-call score of the fitted dose curve at least 0.9, where 1 is the maximum; inconclusive = response in the unintended direction; inactive = score below 0.9.

The test can be described thus: Tanguay_ZF_120hpf_BRAI_legacy: (Legacy) Oregon State University Tanguay Lab 120 Hour Post-fertilization zebrafish Assay for Brain Malformation (AID 2283641). Here is the method: Tanguay_ZF_120hpf_legacy is a whole embryo, multiplexed endpoint assay using zebrafish larvae exposed for 120 hours post fertilization on a 96-well plate.Tanguay_ZF_120hpf_BRAI_legacy is one of one assay component(s) measured or calculated from the Tanguay_ZF_120hpf_legacy assay. It is designed to make measurements of zebrafish development as detected with brightfield microscopy of developing zebrafish embryos.Data from the assay component Tanguay_ZF_120hpf_BRAI_legacy was analyzed into 1 assay endpoints. This assay endpoint, Tanguay_ZF_120hpf_BRAI_legacy, was analyzed in the positive analysis fitting direction relative to DMSO as the negative control and baseline of activity. Using a type of morphology reporter, gain-of-signal activity can be used to understand changes in developmentals as they relate to the whole embryo. To generalize the intended target to other relatable targets, this assay endpoint is annotated to the zebrafish development intended target family, where the subfamily is brain morphogenesis.
Zebrafish husbandry: Tropical 5D wild-type adult zebrafish were housed in at an approximate density of 1000 per 100 gallon tank at the Sinnhuber Aquatic Research Laboratory, Oregon State University, Corvallis, OR. Each tank was kept at standard laboratory conditions of 28C on a 14-h light/10-h dark photoperiod in fish water consisting of reverse osmosis water supplemented with a commercially available salt (Instant Ocean). Spawning funnels were placed into the tanks the night prior, and embryos were collected and staged. […] Ten microliters of each row of dilution plate 2 was added to 2 exposure plates. The final DMSO concentration used was 0.64% (vol/vol). Thirty-two embryos were also exposed to 5uM trimethyltin chloride (positive control). Plates were sealed to prevent evaporation and foil covered to reduce light exposure and kept in a 28C incubator. Embryos were statically exposed until 120 hpf. At 24 hpf, embryos were assessed for photomotor response using a custom photomotor response analysis tool (PRAT) and for developmental toxicity endpoints (MO24: mortality at 24 hpf, DP: developmental progression, SM: spontaneous movement, and NC: notochord distortion). At 120 hpf, locomotor activity was measured using Viewpoint Zebralab and assessed for 18 endpoints. Zebrafish acquisition and analysis program (ZAAP), a custom program designed to inventory, acquire, and manage zebrafish data, was used to collect developmental endpoints as either present or absent (i.e., binary responses were recorded). If mortality occurred for an embryo (at either 24 or 120 hpf), the non-mortality endpoints were not measured.
`CC1(c2ccc(Oc3ccccc3)cc2)OC(=O)N(Nc2ccccc2)C1=O` (stereo not given): the outcome was inactive. As for `CC(C)OC(=O)Nc1cccc(Cl)c1`, the half-maximal activity concentration (AC50) (commonly the concentration at which the activity in the assay is half-maximal) was 39.5 µM (active).

Regarding `COP(=S)(OC)Oc1ccc(SC)c(C)c1`, the result was inactive.

With `CNC(=O)Oc1ccccc1OC(C)C`, the outcome was inactive.

For `O=[N+]([O-])/N=C1\NCCN1Cc1ccc(Cl)nc1`, the outcome was inactive. As to `N#Cc1c(Cl)c(Cl)c(Cl)c(C#N)c1Cl`, the compound was called inactive. Regarding `Cc1[nH]c(=O)n(C(C)(C)C)c(=O)c1Cl`, the result was inactive. Still for that read-out and setting: the value for `CCOC1Oc2ccc(OS(C)(=O)=O)cc2C1(C)C` (stereo not given) was “inactive”. Turning to `O=S(=O)(O)C(F)(F)C(F)(F)C(F)(F)C(F)(F)C(F)(F)C(F)(F)C(F)(F)C(F)(F)F`, the result was inactive and the AC50 was 34.2 µM (active).

As to `C[C@H]1[C@H](c2ccc(Cl)cc2)SC(=O)N1C(=O)NC1CCCCC1`, the outcome was inactive. For `O=C(O)CCCOc1ccc(Cl)cc1Cl`, the compound was called inactive.

Consider `COc1nn(CSP(=S)(OC)OC)c(=O)s1`, for which the outcome was inactive. Still for that read-out and setting: under `ClC1C(Cl)C(Cl)C(Cl)C(Cl)C1Cl` (stereo not given) stands “inactive”; under `Oc1cc(Cl)ccc1Oc1ccc(Cl)cc1Cl`, “inactive”; under `CC1(C)C(C=C(Cl)Cl)C1C(=O)OC(C#N)c1ccc(F)c(Oc2ccccc2)c1` (stereo not given), “inactive”. Take `CNC(=O)Oc1cccc(N=CN(C)C)c1`: the call was inactive.

On to `CC[C@H](C)[C@H]1O[C@]2(C=C[C@@H]1C)C[C@@H]1C[C@@H](C/C=C(\C)[C@@H](O[C@H]3C[C@H](OC)[C@@H](O[C@H]4C[C@H](OC)[C@@H](O)[C@H](C)O4)[C@H](C)O3)[C@@H](C)/C=C/C=C3\CO[C@@H]4[C@H](O)C(C)=C[C@@H](C(=O)O1)[C@]34O)O2` (tested in a mixture with another compound), for which the AC50 was 15.6 µM (active). The same measure, in the same setting: under `CC(C)(C)C(O)/C(=C\c1ccc(Cl)cc1Cl)n1cncn1` (stereo not given) stands 8.24 µM (active). On to `O=S1OCC2C(CO1)C1(Cl)C(Cl)=C(Cl)C2(Cl)C1(Cl)Cl` (stereo not given), for which the compound was called inactive. Same read-out and setting: under `C#CCN1C(=O)COc2cc(F)c(N3C(=O)C4=C(CCCC4)C3=O)cc21` stands “inactive”; under `CCCN(CCOc1c(Cl)cc(Cl)cc1Cl)C(=O)n1ccnc1`, “inactive”. Regarding `CN1CSC(=S)N(C)C1`, the call was inactive. With `OCCOc1ccccc1`, the result was inactive.

As for `CCOCN(C(=O)CCl)c1c(C)cccc1CC`, the outcome was inactive. Still for that read-out and setting: under `O=C1c2ccccc2C(=O)N1SC(Cl)(Cl)Cl` stands “inactive”; under `COP(=O)(OC)OC=C(Cl)Cl`, “inactive”; under `COP(=S)(OC)Oc1ccc([N+](=O)[O-])cc1`, “inactive”. As to `CCC(C)(NC(=O)c1cc(Cl)c(C)c(Cl)c1)C(=O)CCl` (stereo not given), the compound was classed as inactive. On the same count and under the same terms, under `N#CN` stands “inactive”.

For the compound `CCN(CC)C(=O)SCc1ccc(Cl)cc1`, the compound was classed as inactive. As for `CC(C)(C)C(O)C(Oc1ccc(Cl)cc1)n1cncn1` (stereo not given), the concentration at half-maximal activity (AC50) was 49.8 µM (active) and 33.6 µM (active) and 48.3 µM (active). On to `CNC(=O)/C=C(\C)OP(=O)(OC)OC`, for which the compound was called inactive.

Take `O=C(Nc1ccccc1)Nc1cnns1`: the outcome was inactive. On the same count and under the same terms, the value for `Oc1ccc(Cl)cc1Cc1ccccc1` was “inactive”; that for `O=[N+]([O-])c1c(Cl)c(Cl)c(Cl)c(Cl)c1Cl` was “inactive”; that for `O=C(O)C(F)(F)C(F)(F)C(F)(F)C(F)(F)C(F)(F)C(F)(F)C(F)(F)F` was “inactive”. On the same count and under the same terms, the value for `O=C(O)COc1ccc(Cl)cc1Cl` was “inactive”; that for `CCc1ccc(C(=O)NN(C(=O)c2cc(C)cc(C)c2)C(C)(C)C)cc1` was “inactive”. As to `Clc1ccccc1-c1nnc(-c2ccccc2Cl)nn1`, the compound was called inactive.

These data come from PubChem BioAssay (EPA / NIEHS).
